Drawing on ChEMBL document CHEMBL3988442, “University of Dundee, Small-Polar-MMV Screening Library” (2021), this text covers Percent Effect for eleven molecules.

For some of these results: Entries with a potency or affinity are not part of this list.

Holding throughout (design): scale not given: direction of the effect not stated beside the values
Test [1] has as its target Protein translocase subunit SecA (Escherichia coli (strain K12)) (UniProt P10408). Briefly: Assay to Identify E. coli SecA ATPase Inhibitors. It is filed as functional. The following applies: 30 µM.
The target of test [2] is T1, Ubiquitin-activating enzyme e1, putative (Leishmania donovani (strain BPK282A1)) (UniProt E9BSI1).
T1 sequence (whole entry): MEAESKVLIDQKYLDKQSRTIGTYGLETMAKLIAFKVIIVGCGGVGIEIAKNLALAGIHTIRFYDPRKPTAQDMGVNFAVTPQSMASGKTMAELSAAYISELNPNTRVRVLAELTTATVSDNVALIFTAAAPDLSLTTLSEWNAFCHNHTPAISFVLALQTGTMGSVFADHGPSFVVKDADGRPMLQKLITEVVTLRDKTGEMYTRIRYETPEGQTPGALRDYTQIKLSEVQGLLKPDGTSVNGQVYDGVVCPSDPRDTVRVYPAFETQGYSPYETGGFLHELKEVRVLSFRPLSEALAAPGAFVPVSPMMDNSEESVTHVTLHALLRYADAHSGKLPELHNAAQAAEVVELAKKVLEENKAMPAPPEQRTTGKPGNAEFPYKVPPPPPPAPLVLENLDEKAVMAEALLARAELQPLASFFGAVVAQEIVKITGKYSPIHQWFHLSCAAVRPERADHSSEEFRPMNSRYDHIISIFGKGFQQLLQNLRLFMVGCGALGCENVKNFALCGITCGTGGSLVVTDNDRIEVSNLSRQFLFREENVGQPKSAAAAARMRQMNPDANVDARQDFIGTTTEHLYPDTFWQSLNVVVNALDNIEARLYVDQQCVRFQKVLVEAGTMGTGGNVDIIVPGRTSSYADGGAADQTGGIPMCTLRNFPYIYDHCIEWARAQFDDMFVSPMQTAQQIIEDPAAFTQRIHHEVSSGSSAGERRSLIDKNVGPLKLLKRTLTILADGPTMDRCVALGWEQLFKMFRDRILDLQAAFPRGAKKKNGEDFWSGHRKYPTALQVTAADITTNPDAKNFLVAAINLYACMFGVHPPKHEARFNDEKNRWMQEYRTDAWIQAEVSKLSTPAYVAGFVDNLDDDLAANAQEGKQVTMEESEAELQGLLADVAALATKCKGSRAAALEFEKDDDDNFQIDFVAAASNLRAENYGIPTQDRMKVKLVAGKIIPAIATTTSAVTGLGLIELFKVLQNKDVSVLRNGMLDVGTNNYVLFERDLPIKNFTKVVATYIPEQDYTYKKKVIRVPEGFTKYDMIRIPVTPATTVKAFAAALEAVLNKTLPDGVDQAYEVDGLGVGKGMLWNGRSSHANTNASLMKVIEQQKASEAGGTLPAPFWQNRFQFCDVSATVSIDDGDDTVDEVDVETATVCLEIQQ
Briefly: Leishmania donovani Ubiquitin Activating Enzyme (LdE1). It is filed as functional. The following applies: 30 µM.

The target of test [3] is AMP-activated protein kinase, AMPK (Homo sapiens) (UniProt P54646+O43741+P54619+Q9UGJ0+Q9Y478+Q13131+Q9UGI9). Briefly: AMP-dependent Kinase enzyme assay. An in vitro enzyme assay that detects ADP turnover that is directly proportional to AMPK activity. This uses naive AMPK that is activated during the assay with MK-8722. The following applies: 30 µM. It is filed as functional.

For test [4], the target named is Sialic acid-binding Ig-like lectin 9 (Homo sapiens) (UniProt Q9Y336). Briefly: Hs-Siglec9 ALPHAscreen SOP 20170721. The following applies: 10 µM. In general terms: In Alpha technology, singlet oxygen from a donor bead excites a nearby acceptor bead.
A further test relates to Trypanosoma cruzi. Put plainly: Trypanosoma cruzi phosphomannomutase and mannose-1-phosphate guanylyltransferase assay. The following applies: 10 µM. It is filed as functional.
In test [5] the target is T2, Arginase-2, mitochondrial (Homo sapiens) (UniProt P78540).
T2 sequence (whole entry): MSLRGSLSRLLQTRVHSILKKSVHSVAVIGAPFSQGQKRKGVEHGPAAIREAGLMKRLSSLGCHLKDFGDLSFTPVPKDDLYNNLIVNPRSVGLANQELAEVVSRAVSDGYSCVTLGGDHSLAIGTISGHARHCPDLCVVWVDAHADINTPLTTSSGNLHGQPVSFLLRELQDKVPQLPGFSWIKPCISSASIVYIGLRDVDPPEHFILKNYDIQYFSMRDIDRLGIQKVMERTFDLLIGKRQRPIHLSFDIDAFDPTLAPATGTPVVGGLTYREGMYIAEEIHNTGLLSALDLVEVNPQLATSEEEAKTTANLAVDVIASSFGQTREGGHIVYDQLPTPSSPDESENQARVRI
Briefly: in vitro enzyme assay to detect the production of urea directly proportional to the activity of Arginase II. Further: in the data most compounds retested in dose-response had high values. Format: functional. The following applies: 33.3 µM.

Test [6] concerns the target T3, Proteasome subunit beta (Trypanosoma cruzi) (UniProt O96673).
T3 sequence (whole entry): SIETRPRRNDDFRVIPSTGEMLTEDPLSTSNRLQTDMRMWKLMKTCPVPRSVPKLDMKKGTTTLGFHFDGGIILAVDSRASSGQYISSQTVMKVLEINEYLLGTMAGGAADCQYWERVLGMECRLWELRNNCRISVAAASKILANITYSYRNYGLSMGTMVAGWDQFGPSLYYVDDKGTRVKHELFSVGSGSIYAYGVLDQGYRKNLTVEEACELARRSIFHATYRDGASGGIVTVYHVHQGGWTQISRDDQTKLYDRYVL
Briefly: Trypanosoma cruzi proteasome chymotrypsin-like activity (TcProtChymo) assay. Further: in the data most compounds retested in dose-response had high values. Format: functional. The following applies: 9.37 µM.

A further test is filed under the species Homo sapiens. Briefly: To identify inhibition of the IFN signalling (Jak-Stat) pathway via expression of an eGFP reporter gene under the control of an IFN-stimulated response element (ISRE) containing MxA promoter. Format: functional. The following applies: 30 µM.
Test [7] concerns the target T4, Tyrosyl-tRNA synthetase, putative (Trypanosoma cruzi (strain CL Brener)) (UniProt Q4DSP6).
T4 sequence (whole entry): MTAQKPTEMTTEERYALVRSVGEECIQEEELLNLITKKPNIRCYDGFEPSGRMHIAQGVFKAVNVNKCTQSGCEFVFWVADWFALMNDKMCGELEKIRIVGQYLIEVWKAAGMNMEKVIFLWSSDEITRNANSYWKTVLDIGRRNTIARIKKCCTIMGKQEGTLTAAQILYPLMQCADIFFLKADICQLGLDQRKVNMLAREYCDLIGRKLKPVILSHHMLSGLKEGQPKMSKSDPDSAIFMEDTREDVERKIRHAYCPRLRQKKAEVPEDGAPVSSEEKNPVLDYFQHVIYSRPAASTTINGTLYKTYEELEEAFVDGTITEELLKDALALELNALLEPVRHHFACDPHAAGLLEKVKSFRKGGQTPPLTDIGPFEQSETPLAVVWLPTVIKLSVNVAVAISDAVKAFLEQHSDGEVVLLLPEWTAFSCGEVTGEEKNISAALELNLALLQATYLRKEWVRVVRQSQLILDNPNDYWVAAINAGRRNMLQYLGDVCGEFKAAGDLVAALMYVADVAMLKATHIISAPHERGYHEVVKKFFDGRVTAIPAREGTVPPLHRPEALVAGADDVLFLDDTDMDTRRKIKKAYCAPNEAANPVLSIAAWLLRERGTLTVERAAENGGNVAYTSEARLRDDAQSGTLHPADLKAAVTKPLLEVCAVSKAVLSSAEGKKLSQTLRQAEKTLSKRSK
Briefly: Trypanosoma cruzi tyrosyl tRNA synthetase (TcYRS) _High Tyrosine SOP. Further: in the data most compounds retested in dose-response had high values. Format: functional. The following applies: 30 µM.

Test [8] has as its target T4, Tyrosyl-tRNA synthetase, putative (Trypanosoma cruzi (strain CL Brener)). Briefly: Trypanosoma cruzi tyrosyl tRNA synthetase (TcYRS) SOP. The following applies: 30 µM. Format: functional.
The target of test [9] is Chromo domain-containing protein 1 (Saccharomyces cerevisiae (strain ATCC 204508 / S288c) (Baker's yeast)) (UniProt P32657). Briefly: ScCHD-1 Enzyme Inhibition Assay. Further: in the data most compounds retested in dose-response had high values. Format: functional. The following applies: 30 µM.
Sequence of Chromo domain-containing protein 1 (Saccharomyces cerevisiae (strain ATCC 204508 / S288c) (Baker's yeast)) (P32657 whole entry, the tested form may be a part): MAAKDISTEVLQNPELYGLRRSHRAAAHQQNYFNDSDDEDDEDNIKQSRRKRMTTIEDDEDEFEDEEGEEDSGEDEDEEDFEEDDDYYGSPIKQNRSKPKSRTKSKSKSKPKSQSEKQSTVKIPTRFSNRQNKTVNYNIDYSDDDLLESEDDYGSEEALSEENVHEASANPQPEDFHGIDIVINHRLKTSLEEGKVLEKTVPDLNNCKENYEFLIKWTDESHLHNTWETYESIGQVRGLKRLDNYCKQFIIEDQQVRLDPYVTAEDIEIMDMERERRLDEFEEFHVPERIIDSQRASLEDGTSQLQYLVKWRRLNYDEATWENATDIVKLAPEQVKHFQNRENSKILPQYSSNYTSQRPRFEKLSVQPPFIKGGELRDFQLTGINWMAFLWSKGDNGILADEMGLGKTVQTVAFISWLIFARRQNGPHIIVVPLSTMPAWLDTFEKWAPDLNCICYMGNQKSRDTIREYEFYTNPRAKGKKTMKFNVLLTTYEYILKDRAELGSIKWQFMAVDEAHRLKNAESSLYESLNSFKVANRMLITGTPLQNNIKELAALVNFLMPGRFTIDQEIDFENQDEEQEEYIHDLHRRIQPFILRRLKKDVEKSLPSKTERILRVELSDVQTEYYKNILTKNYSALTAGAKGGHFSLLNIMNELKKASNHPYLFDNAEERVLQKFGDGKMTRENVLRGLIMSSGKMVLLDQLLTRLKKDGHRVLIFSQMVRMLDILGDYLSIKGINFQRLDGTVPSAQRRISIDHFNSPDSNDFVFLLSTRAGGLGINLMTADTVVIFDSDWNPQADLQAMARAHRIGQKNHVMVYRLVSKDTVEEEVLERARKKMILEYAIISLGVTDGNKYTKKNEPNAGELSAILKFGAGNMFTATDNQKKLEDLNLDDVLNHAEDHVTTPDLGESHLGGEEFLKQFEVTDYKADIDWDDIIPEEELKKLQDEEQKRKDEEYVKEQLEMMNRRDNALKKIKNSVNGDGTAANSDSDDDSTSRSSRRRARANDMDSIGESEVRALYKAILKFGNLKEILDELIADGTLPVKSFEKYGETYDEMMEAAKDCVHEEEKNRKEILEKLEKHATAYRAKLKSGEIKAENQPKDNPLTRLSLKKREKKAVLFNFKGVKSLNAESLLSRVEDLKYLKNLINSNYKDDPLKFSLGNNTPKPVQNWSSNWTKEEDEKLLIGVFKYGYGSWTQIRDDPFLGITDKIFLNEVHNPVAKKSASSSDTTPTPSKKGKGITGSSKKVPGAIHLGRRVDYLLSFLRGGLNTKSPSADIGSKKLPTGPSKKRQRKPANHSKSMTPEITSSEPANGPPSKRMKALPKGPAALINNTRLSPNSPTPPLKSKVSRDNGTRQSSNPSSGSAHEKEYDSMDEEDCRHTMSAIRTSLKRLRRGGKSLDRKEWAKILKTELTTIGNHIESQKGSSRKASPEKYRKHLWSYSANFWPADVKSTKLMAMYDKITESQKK

Sequence of Protein translocase subunit SecA (Escherichia coli (strain K12)) (P10408 whole entry): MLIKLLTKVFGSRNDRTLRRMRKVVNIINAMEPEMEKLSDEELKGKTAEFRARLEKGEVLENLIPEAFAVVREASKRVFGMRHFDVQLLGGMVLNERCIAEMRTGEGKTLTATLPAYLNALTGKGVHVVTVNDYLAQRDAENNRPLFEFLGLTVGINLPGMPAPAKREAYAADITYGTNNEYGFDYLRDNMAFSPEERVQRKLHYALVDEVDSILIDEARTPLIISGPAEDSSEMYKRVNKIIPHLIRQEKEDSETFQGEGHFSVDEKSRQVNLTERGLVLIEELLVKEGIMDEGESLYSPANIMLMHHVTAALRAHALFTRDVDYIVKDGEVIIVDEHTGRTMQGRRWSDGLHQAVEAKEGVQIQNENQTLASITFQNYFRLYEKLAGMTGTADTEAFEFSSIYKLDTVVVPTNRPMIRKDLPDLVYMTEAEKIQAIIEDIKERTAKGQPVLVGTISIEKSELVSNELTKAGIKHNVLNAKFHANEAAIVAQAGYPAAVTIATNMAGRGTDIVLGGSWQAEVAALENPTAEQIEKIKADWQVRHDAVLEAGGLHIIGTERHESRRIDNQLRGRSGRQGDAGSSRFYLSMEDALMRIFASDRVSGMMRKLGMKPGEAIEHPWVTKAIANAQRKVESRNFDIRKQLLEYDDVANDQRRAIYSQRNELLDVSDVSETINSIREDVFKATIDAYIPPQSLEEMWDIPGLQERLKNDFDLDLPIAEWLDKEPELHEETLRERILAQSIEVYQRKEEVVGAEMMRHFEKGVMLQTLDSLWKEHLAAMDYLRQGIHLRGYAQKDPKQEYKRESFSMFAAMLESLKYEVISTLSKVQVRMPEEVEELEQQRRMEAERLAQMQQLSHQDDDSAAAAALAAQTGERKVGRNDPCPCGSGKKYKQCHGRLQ
Sequence of Sialic acid-binding Ig-like lectin 9 (Homo sapiens) (Q9Y336 whole entry): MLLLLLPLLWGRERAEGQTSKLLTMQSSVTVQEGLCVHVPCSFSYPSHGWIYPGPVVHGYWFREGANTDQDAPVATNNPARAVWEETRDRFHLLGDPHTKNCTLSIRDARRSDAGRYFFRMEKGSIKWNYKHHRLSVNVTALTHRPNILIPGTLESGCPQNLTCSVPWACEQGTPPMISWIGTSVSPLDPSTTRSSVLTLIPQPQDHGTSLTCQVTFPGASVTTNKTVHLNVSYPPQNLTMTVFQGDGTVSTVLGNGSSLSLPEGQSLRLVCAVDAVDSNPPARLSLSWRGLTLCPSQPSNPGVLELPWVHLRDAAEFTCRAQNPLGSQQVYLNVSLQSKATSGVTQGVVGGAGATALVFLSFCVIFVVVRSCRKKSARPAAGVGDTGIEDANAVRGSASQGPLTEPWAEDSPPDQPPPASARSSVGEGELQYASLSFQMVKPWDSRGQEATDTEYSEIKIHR

On to `Cc1cnn(CC(C)NCc2nc(-c3cccnc3)no2)c1` (stereo unspecified), for which the Percent Effect in [1] is -6.08%; in test [2], -1.39%; in [3] it was -14%; in [4], 7.77%; with Trypanosoma cruzi it was -4.76%; in test [5], -1.32%. Further, the Percent Effect is 13% in test [6]; -8.09% in the test listed under Homo sapiens; 7.37% in test [7]; 5.13% in [8]; -1.42% in test [9].
For `CC(=O)NCCc1ccc(S(=O)(=O)N(CC(C)C)C(C)C)s1`, the Percent Effect was 3% in test [1]; 4.17% in [2]; 30.7% in test [3]; 4.43% in test [4]; -6.9% in the test on Trypanosoma cruzi; -0.883% in test [5]. The Percent Effect in test [6] is 18.2%; in the test listed under Homo sapiens, 16.9%; in [7] it was -2.1%; in test [8] it was -5.13%; in [9], 106%.
On to `OC1(Cn2ccc3ncccc32)CCN(Cc2ccccn2)CC1`, for which the Percent Effect in test [1] was -3.91%; in test [2], 6.76%; in test [3], 8.71%; in test [4], -8.37%; in the test on Trypanosoma cruzi, -10.3%; in [5], -5.34%. The Percent Effect in test [6] was 13.7%; in the test listed under Homo sapiens, 34.1%; in [7], -3.23%; in [8], -9.09%; in test [9], -14.5%.
For `CCc1nccn1C1CCCN(C(=O)c2cc3nc(C)ccc3o2)C1` (stereo unspecified), the Percent Effect in test [1] was -7.55%; in test [2], 8.11%; in [3] it was -3.48%; in test [4], 4.87%; in the test with Trypanosoma cruzi, -6.7%; in [5], -4.81%. The Percent Effect in test [6] came to 4.87%; in the test listed under Homo sapiens, 32.4%; in test [7], 3.45%; in test [8] it was 3.7%; in [9], 0.188%.
Take `Cc1cccc(CNC2CCCc3c2cnn3C)c1` (stereo unspecified): the Percent Effect in test [1] was 2.29%; in [2] it was -5.41%; in test [3] it was -6.19%; in [4], 5.27%; in the test with Trypanosoma cruzi it was 5.38%; in test [5], 0%. In addition, the Percent Effect in test [6] was 3.6%; in the test filed under Homo sapiens, -2.08%; in test [7], 0.493%; in test [8] it was 6.17%; in test [9], -2%.
As for `Cc1cccc(COC[C@]23COC[C@H]2CN(C(=O)c2ccsc2)C3)n1`, the Percent Effect in [1] was -1.49%; in test [2], 5.41%; in [3] it was 1.58%; in test [4] it was 0.368%; with Trypanosoma cruzi, 1.95%; in test [5] it was 27.9%. For the same molecule, the Percent Effect in test [6] was 10.9%; in the test filed under Homo sapiens, -2.76%; in test [7], 8.91%; in test [8] it was 13.4%; in test [9] it was -5.97%.
As for `O=C(C1=CCCC1)N1CCO[C@H]2[C@@H](OCC3CC3)CC[C@@H]21`, the Percent Effect is -3.62% in [1]; 18.7% in [2]; -4.28% in [3]; -6.26% in test [4]; 2.51% in the test on Trypanosoma cruzi; -51.1% in [5]. The Percent Effect in test [6] was 18.3%; in the test listed under Homo sapiens, -0.0365%; in test [7], 5.21%; in test [8] it was 22.5%; in [9], -7.27%.
Consider `Cc1nc(C)n(CC2CCCCN2CCS(C)(=O)=O)n1` (stereo unspecified), for which the Percent Effect in test [1] was -4.31%; in test [2], -2.7%; in test [3] it was 0.489%; in test [4] it was 0.818%; in the test with Trypanosoma cruzi, -3.09%; in [5], -3.33%. Besides, the Percent Effect in test [6] was 11.7%; in the test listed under Homo sapiens, 8.2%; in test [7], -2.65%; in [8] it was -4.88%; in test [9], -3.45%.
Take `Cc1nc(CNC(=O)Cn2nc(-c3ccc(F)cc3)oc2=O)cs1`: the Percent Effect in test [1] was -2.4%; in [2], 15.8%; in test [3], 10.4%; in test [4], 6.52%; with Trypanosoma cruzi, -1.32%; in test [5] it was -4.21%. For the same molecule, the Percent Effect in test [6] is 3.17%; in the test filed under Homo sapiens, 8.37%; in test [7], 7.35%; in [8], 12.2%; in [9], -5.84%.
On to `Cc1cc(CN2CCC(c3ccnn3CCO)CC2)no1`, for which the Percent Effect is -3.65% in test [1]; 20.2% in test [2]; -6.78% in test [3]; 7.01% in [4]; 6.7% with Trypanosoma cruzi; 3.8% in test [5]. Besides, the Percent Effect is 7.45% in test [6]; -6.11% in the test listed under Homo sapiens; 4.43% in test [7]; 21.5% in test [8]; -6.58% in [9].
Regarding `O=C(NCc1cccnc1)C1CC(=O)N(CC2CC2)C1` (stereo unspecified), the Percent Effect is -5.33% in test [1]; 15.6% in test [2]; -0.688% in test [3]; -14.6% in test [4]; 6.37% in the test on Trypanosoma cruzi; -1.05% in test [5]. In addition, the Percent Effect was 17.7% in test [6]; 4.16% in the test listed under Homo sapiens; 4.76% in [7]; 21.2% in test [8]; -21.7% in test [9].
